Source: PubChem (several laboratories)
A340 absorber = absorbance at 340 nm. fold change at 10 µM. compound absorbance at 340 nm, fold over control. 65,000 tested, under 10 active;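 active = at 10 µM dose, initial 340 nm absorbance at least 2 fold that of control wells; inactive = change under 2 fold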;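 note: initial absorbance extrapolated from kinetic A340 decline of NADH oxidation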
NADH coupling = blocks coupling enzymes of NAD/NADH assays. 0.02% of 65,000 active. coupled PK/LDH NADH assays, four targets. IC50, µM (doses to about 10 µM);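 active = single-dose screening hits from any of four coupled enzyme assays that gave an IC50 when retested across doses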;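 note: the DPM-DC format reads NADH fluorescence rather than 340 nm absorbance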
Fluor 339 460 = intrinsic fluorescence of library compounds, ex339/em460 – biochemical, MLSMR library, data from DPM-DC assay, artefact control, profiling panel; compound autofluorescence, ex339/em460 nm, NADH buffer; hits give high values; 1 = no-compound wells, NADH background; fluorescence fold increase at 10 µM; 5.5% of 65,000 active; AID 709;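 active = at 10 µM, mean starting fluorescence two-fold or more over control wells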;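 note: signal is the first read of a kinetic run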
Cdc25B block = human M-phase inducer phosphatase 2 inhibition; P30305; recombinant Cdc25B, OMFP fluorescence Ex485/Em525; inhibition, %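 (compounds tested at 10 µM final in the well)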; 0.1% of 65,000 active; AID 368; in the data active = inhibition above about 50%
Hsp90 inh = displaces geldanamycin probe from tumor Hsp90. AID 429. inhibition, % at 30 µM. NCI-N417 lysate Hsp90, Cy3B-geldanamycin FP displacement. 0.35% of 64,000 active;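 active = inhibition above 50%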
DUSP1 inh = human dual specificity phosphatase 1 inhibition | P28562 | recombinant MKP-1, OMFP hydrolysis fluorescence | inhibition, %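 (compounds tested at a single concentration somewhere between 10 and 100 µM)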 | 0.15% of 65,000 active | AID 374;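 active = inhibition above about 50%, limit read from the data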
Target sequence (P28562 whole entry, looked up): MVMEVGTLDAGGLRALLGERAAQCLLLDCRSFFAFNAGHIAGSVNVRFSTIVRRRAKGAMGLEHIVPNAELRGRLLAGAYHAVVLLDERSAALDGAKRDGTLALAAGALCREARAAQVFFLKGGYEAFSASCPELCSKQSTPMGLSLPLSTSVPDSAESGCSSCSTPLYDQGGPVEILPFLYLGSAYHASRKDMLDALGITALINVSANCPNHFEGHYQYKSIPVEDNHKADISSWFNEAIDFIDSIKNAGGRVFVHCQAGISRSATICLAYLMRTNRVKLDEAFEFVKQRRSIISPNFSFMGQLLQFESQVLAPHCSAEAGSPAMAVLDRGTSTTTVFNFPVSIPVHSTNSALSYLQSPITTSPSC
A number is an active result; - = inactive; . = not tested or not shown. This is a sample that favours compounds with a hit; in the whole collection about 5.7% have one here.

SMILES	A340 absorber	NADH coupling	Fluor 339 460	Cdc25B block	Hsp90 inh	DUSP1 inh
CN(C)c1ccc(-c2nn3c(-c4ccccc4Cl)nnc3s2)cc1	-	-	3.3	-	-	-
N#Cc1nc(-c2cccs2)oc1N1CCN(Cc2ccccc2)CC1	-	-	3.8	-	-	-
CC1OC(Nc2cccc3ccccc23)C(O)C(O)C1O (configuration not stated)	-	-	2.1	-	-	-
CCOC(=O)N1CCC(NC(=O)c2cc3c(-c4ccccc4F)nn(C)c3s2)CC1	-	-	2	-	-	-
CCOc1ccc2[nH]c(=O)c(=O)[nH]c2c1	-	-	2.2	-	-	-
O=c1oc2ccccc2cc1-c1nnc(-c2cccc(Br)c2)o1	-	-	3.9	-	-	-
Cc1ccc(-c2cc(C(F)(F)F)n3ncc(C(=O)NCc4ccco4)c3n2)cc1	-	-	-	-	-	-
COCCn1c(=N)c(C(=O)NCCc2ccccc2)cc2c(=O)n3cccc(C)c3nc21	-	-	2.5	-	-	-
CCc1cc(=O)oc2cc3oc(C)c(C)c3cc12	-	-	-	-	-	-
Cc1ccc(-n2c(CSc3nc(C)cc(C)n3)nnc2SCC(=O)N2CCCC2)cc1	-	-	-	-	-	-
CSc1nc(C2CC2)cc(-c2cccs2)c1C#N	-	-	-	-	-	-
COCc1cc(=O)n2[nH]c(-c3ccccc3)cc2n1	-	-	2.1	-	-	-
COc1ccc2cc(C#N)c(N3CCN(Cc4nnnn4CCC(C)C)CC3)nc2c1	-	-	-	-	-	-
Nc1nc(SCc2ccc([N+](=O)[O-])cc2)c2ncn([C@@H]3O[C@H](CO)[C@H](O)C3O)c2n1 (some centres not stated)	.	.	.	.	-	.
CCOC(=O)N1CCN(C(=O)c2cn(CCOC)c(=O)c3c2c2ccccc2n3C)CC1	-	-	4.3	-	-	-
Nc1nnnn1/N=C/c1ccccn1	-	-	-	-	-	-
COc1cc(-c2nc3cnccn3c2Nc2ccccc2)ccc1O	-	-	2.1	-	-	-
N=S(=O)(O)Cc1noc2ccccc12	.	.	.	.	-	.
Cc1ccccc1-n1c(Cn2c(=O)sc3ccccc32)nnc1SCC(=O)NCC1CCCO1 (configuration not stated)	-	-	-	-	-	-
COCCN1C=C(C(=O)OC)C(c2cc3c(cc2Br)OCO3)C(C(=O)OC)=C1	-	-	-	-	-	-
Cc1ccc2[nH]c3c(c2c1)CN(C(=O)CN1CCN(c2ccccc2F)CC1)CC3	-	-	-	-	-	-
N=c1c(C(=O)NCc2ccco2)cc2c(=O)n3ccccc3nc2n1CCc1ccccc1	-	-	2.2	-	-	-
CCCc1cc(=O)oc2cc3oc(C)c(C)c3cc12	-	-	-	-	-	-
Cc1cccc(NC(=O)c2cnc3scc(C)n3c2=O)c1	-	-	-	-	-	-
COc1ccc(CCNc2oc(COc3ccc(F)cc3)nc2C#N)cc1	-	-	-	-	-	-
SMILES	A340 absorber	NADH coupling	Fluor 339 460	Cdc25B block	Hsp90 inh	DUSP1 inh
O=C(CN(C(=O)c1ccc2c(c1)OCCO2)c1ccccc1)NCC1CCCO1 (configuration not stated)	-	-	-	-	-	-
CCCOc1ccc2ccccc2c1/C=N/n1c(C)nnc1-n1nc(C)cc1C	-	-	-	-	-	-
COc1cccc(-c2nn(C)c3sc(C(=O)NCc4ccc(C)o4)cc23)c1	-	-	-	-	-	-
Cc1cccn2c(=O)c3cc(C(=O)NCc4ccco4)c(=N)n(CCOCCO)c3nc12	-	-	5	-	-	-
Cc1ccc(OCc2nc(C#N)c(N3CCN(Cc4ccccc4)CC3)o2)cc1	-	-	-	-	-	-
Cc1cccc(-c2nc(C#N)c(NC3CCCCC3)o2)c1	-	-	2.1	-	-	-
O=C(NC1CCCc2ccccc21)C1CCN(C(=O)c2sccc2-n2cccc2)CC1 (configuration not stated)	-	-	-	-	-	-
COc1cc(OC)cc(C(C(=O)NCc2ccccc2)N(Cc2ccco2)C(=O)c2ccno2)c1 (configuration not stated)	-	-	-	-	-	-
COc1ccc(-c2cc(C(F)(F)F)n3nc(C(=O)Nc4cc(C)on4)cc3n2)cc1OC	-	-	3.8	-	-	-
Cc1[nH]c2ccccc2c1-c1nc2ccccc2[nH]1	-	-	-	-	-	-
O=C(CN1C(=O)c2cccc3cccc1c23)Nc1cccnc1	-	-	2.1	-	-	-
N#Cc1cc2c(=O)n3ccccc3nc2n(CCCN2CCOCC2)c1=O	-	-	3.9	-	-	-
CCn1nc(NC(=O)c2ccco2)c2cc3ccccc3nc21	-	-	-	-	-	-
COC(=O)c1c(NC(=O)c2nc3ncccn3n2)sc(C(=O)N(C)C)c1C	-	-	-	-	-	-
N#CC1=C(N)N2C(=C(C#N)C13CCCCC3)SC1CCCCC12O (configuration not stated)	-	-	-	63	-	-
Cc1nn(-c2ccc(F)cc2)c2c1cc(C#N)c1nc3ccccc3n12	-	-	2.48	-	-	-
Cc1ccc(CNc2nc3ccccc3n3nnnc23)cc1	-	-	2.4	-	-	-
Nc1c(C(=O)NCCN2CCOCC2)c2nc3ccccc3nc2n1-c1ccc2c(c1)OCO2	-	-	-	-	-	-
COc1cccc(-c2cc(C(=O)Nc3cc(C)n(Cc4ccc(Cl)cc4)n3)no2)c1	-	-	-	-	-	-
O=C(Nc1ccc(-c2noc(COc3ccccc3Cl)n2)cc1)c1ccco1	-	-	-	-	-	-
CC(=O)Nc1ccc(S(=O)(=O)c2c(N)n(CCN3CCOCC3)c3nc4ccccc4nc23)cc1	-	-	2.3	-	.	-
CCNc1ccc2c(Cl)cc(=O)oc2c1	-	-	2.9	-	-	-
CCOC(=O)CC1(C)NC(=O)c2c(C)sc(C(=O)OCC)c2N1 (configuration not stated)	-	-	3.9	-	-	-
CC(C)CCNC(=O)CN(Cc1ccc2c(c1)OCO2)C(=O)Cn1nnc(-c2cccs2)n1	-	-	-	-	-	-
Cc1cccn2c(=O)c3cc(C#N)c(=N)n(Cc4cccnc4)c3nc12	-	-	-	-	-	-
SMILES	A340 absorber	NADH coupling	Fluor 339 460	Cdc25B block	Hsp90 inh	DUSP1 inh
N#Cc1cc2c(=O)n3ccccc3nc2n(CCN2CCOCC2)c1=O	-	-	3.9	-	-	-
O=C(Nc1cc2nn(-c3ccccc3)nc2cc1Cl)c1ccco1	-	-	3.8	-	-	-
O=C(Nc1cccc(Cl)c1)c1cnn2cccnc12	-	-	-	-	-	-
Cc1nn2c(-c3cccc(NC(=O)c4ccco4)c3)nnc2c2ccccc12	-	-	-	-	-	51
CCC(C)NC(=O)C1CCN(c2nc(C)cc(C)n2)CC1 (configuration not stated)	-	-	-	-	-	-
c1csc(-c2nc3ccccc3[nH]2)c1	-	-	3.6	-	-	-
O=C(Nc1cccnc1)C1CCCN(S(=O)(=O)c2cccc3nsnc23)C1 (configuration not stated)	-	-	-	-	-	-
COc1ccc(CNC(=O)C(C)N(Cc2ccco2)C(=O)c2snc(C(N)=O)c2N)cc1 (configuration not stated)	-	-	2.2	-	-	-
